# Screening results (PubChem BioAssay)
# proKLK7 act = proKLK7 (human) activation, primary screen; 370,000 tested, 0.9% active; purified proKLK7, EDANS-DABCYL substrate fluorescence; 100% is mature enzyme control, 0% vehicle; activation, % at 7 µM; AID 652039;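 active means activation above the mean of all tested compounds plus 3 SD, computed per campaign excluding outliers beyond control limits, cut at about 13% in these data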
# rCAG binder = r(CAG) repeat RNA binding; TO-PRO-1 dye displacement fluorescence; inhibition, % at 3 µM; 370,000 tested, 1.3% active; AID 651821;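 active means inhibition above the plate cutoff, the mean of all test compounds on that plate plus 3 SD, cut at about 35% in these data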;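 further: 0% = DMSO alone and 100% = 100 µM mitoxantrone as full dye displacement; higher means more dye released from RNA so lower well fluorescence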
# ADAM17 inh = ADAM17 inhibition, QFRET primary screen; P78536; recombinant ADAM17, EDANS/DABCYL FRET peptide cleavage; inhibition, % at 6.95 µM; 370,000 tested, 0.83% active;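 active means inhibition above the mean of compounds lying between control limits plus 3 SD, set per campaign, cut at about 8.5% in these data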;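 further: 0% = DMSO-only wells as the low control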
# Pemphigus Ab inh = blocks pemphigus antibody binding to human desmoglein-3 | P32926 | DSG3-coupled beads, scFv-anti-DSG3-GFP binding, flow cytometry; stronger effect = lower value | binding (percent of control), % at 10 µM | 310,000 tested, 0.48% active | AID 588358;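 active means binding more than 3 SD below its plate's average and above zero; inconclusive means below that plate limit but binding exactly zero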;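 further: hits lower antibody fragment binding to DSG3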
# Target sequence (P32926 whole entry, looked up, the tested form may be a part): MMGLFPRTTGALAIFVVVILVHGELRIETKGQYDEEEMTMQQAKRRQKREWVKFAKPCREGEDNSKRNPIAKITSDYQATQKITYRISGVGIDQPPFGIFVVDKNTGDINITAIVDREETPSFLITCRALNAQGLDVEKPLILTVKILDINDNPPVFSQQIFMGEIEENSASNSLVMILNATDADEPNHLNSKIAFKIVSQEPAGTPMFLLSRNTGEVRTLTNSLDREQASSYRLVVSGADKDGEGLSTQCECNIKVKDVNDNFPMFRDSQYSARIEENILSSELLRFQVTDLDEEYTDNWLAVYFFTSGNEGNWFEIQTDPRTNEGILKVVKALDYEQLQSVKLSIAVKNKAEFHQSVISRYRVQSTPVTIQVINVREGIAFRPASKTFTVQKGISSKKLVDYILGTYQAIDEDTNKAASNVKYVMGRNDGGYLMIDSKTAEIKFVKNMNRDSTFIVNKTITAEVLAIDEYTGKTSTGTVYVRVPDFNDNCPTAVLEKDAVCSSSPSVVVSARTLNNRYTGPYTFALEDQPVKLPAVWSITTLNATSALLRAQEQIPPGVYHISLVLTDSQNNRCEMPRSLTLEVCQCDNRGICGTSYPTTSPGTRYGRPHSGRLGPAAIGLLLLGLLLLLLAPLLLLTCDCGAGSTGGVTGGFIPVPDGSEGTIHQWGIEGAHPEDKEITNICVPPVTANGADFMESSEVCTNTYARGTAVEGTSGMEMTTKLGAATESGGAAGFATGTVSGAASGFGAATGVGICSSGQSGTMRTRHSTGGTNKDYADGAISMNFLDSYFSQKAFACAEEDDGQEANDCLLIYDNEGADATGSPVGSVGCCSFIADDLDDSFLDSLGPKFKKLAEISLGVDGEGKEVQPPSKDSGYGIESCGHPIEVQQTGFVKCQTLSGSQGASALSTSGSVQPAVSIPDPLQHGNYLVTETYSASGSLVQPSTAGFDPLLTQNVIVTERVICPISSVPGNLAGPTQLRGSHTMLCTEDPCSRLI
# ADAM10 inh = inhibits human ADAM10. 370,000 tested, 0.62% active. recombinant ADAM10, EDANS/DABCYL FRET peptide cleavage, 3 h. O14672. inhibition, % at 7 µM;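 active means inhibition above a per-campaign cutoff equal to the mean of compounds falling between control-based bounds plus 3 SD, cut at about 20% in these data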;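 further: 0% = DMSO wells while the 100% control is not disclosed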
# MPTP block = permeability transition pore inhibition; isolated mouse mitochondria, Ca2+ swelling absorbance, 30 min; inhibition, % at 10 µM; 360,000 tested, 1.4% active; AID 602449;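 active means inhibition of 50% or more, scaled per plate between neutral and stimulator controls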;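 further: 0% = DMSO wells given calcium and 100% = 1 mM EGTA wells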
# Rh123 counter = membrane potential counter-screen of mitochondrial pore inhibitors. 5,000 tested, 78% active. AID 624504. inhibition, % at 10 µM. shares compounds with MPTP block. isolated mitochondria, Rhodamine 123 fluorescence; in the data active means inhibition above about 22%;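 further: 0% = DMSO vehicle and 100% = positive control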
# rCAG bind conf = r(CAG) RNA repeat binding, confirmation. shares compounds with rCAG binder. TO-PRO-1 dye displacement fluorescence. inhibition, % at 3 µM. 4,300 tested, 70% active;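 active means inhibition above a per-plate cutoff, the mean inhibition of sample wells plus 3 SD, cut at about 35% in these data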;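 further: loss of TO-PRO-1 fluorescence as compound displaces dye from 1x1 AA loop RNA; 0% = DMSO only wells and 100% = 100 µM mitoxantrone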
# DNA CAG counter = disrupts DNA CAG TO-PRO-1 complex, flagging rCAG hits | inhibition, % at 3 µM | d(CAG) DNA oligo TO-PRO-1 dye displacement, fluorescence | 4,300 tested, 94% active | shares compounds with rCAG binder | AID 652068;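 active means inhibition above its plate's cutoff, the mean test-well inhibition plus 3 SD, cut at about 4.8% in these data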;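 further: 0% = DNA dye mix with DMSO and 100% = 100 µM mitoxantrone; hits displace the dye from DNA and so lower well fluorescence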
# ADAM10 confirm = confirmation of inhibitors of human ADAM10. 2,100 tested, 1% active. inhibition, % at 6.95 µM. ADAM10 QFRET peptide cleavage, EDANS fluorescence. AID 743208. shares compounds with ADAM10 inh;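 active means inhibition above about 20% chosen separately for each screening run, limit read from the data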;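 further: 0% = DMSO wells and 100% = marimastat wells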
# ADAM17 ctr = inhibits human ADAM17 in ADAM10 exosite counter-screen. shares compounds with ADAM10 inh. AID 743214. ADAM17 QFRET peptide cleavage, EDANS fluorescence. 2,100 tested, 0.5% active. inhibition, % at 6.95 µM;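 active means mean triplicate inhibition above the solvent-only control wells' mean plus 3 SD, cut at about 12% in these data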;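 further: 0% = DMSO wells and 100% = marimastat wells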
# ADAM10 counter = counter-screen for ADAM17 exosite inhibitors: inhibitors of human ADAM10. 2,900 tested, 47% active. recombinant ADAM10, EDANS/DABCYL FRET peptide cleavage, 3 h. AID 743256. inhibition, % at 6.95 µM. shares compounds with ADAM17 inh;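 active means mean inhibition over the triplicate runs exceeds the activity threshold set in the earlier primary screen, cut at about 20% in these data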;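 further: 0% = DMSO wells and 100% = marimastat wells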
# ADAM17 confirm = human ADAM17 inhibition, confirmation | 2,900 tested, 65% active | recombinant ADAM17, EDANS/DABCYL QFRET peptide cleavage | inhibition, % at 6.95 µM | shares compounds with ADAM17 inh | AID 743257;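 active means mean inhibition across replicates above the hit cutoff set in the primary screen, cut at about 8.5% in these data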;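 further: 0% = DMSO wells and 100% = marimastat wells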
# * = called active by the depositor; i = inactive; ? = inconclusive; · = no result given. Rows were chosen to be rich in hits. Some 4.7% of all compounds tested hit in one or more screens of this group.
SMILES,proKLK7 act,rCAG binder,ADAM17 inh,Pemphigus Ab inh,ADAM10 inh,MPTP block,Rh123 counter,ADAM10 counter,ADAM17 confirm,others
CCCCN(CCCC)S(=O)(=O)c1ccc(NC(=O)c2cccs2)cc1,1,16,12*,97,16,86*,72*,32*,16*,
O=C1Nc2ccccc2C1=Nc1ccc2[nH]c3ccccc3c2c1,-2,7,-119,89,-459,3,·,·,·,
Cc1ccc(S(=O)(=O)CNC(=S)c2cccc(Cl)c2)cc1,0,8,11*,102,19,77*,83*,48*,26*,
O=C(Nc1cccc(S(=O)(=O)Nc2ccc(Cl)cc2)c1)c1cc2c(s1)CCCC2,0,43*,15*,78,27*,97*,83*,45*,27*,rCAG bind conf=29;DNA CAG counter=17*;ADAM10 confirm=14;ADAM17 ctr=4
COc1ccc(C=NNC(=O)Cc2cc(=O)[nH][nH]2)c(OC)c1,0,15,-4,·,-3,·,·,·,·,
Cc1cc(-c2nnc(SCC(=O)Nc3ccccc3F)n2N)n[nH]1,0,1,2,101,-8,-2,·,·,·,
CCCCOCCCNC(=O)C[C@H]1C[C@@]2(C(=O)OC)C(=C[C@H](C(C)(C)C)O[C@@H]2C)N(Cc2ccccc2)C1=O,0,0,2,·,12,·,·,·,·,
COc1ccc(C2c3ccc4ccccc4c3Oc3ncn(CCO)c(=N)c32)cc1OC (centres undefined),·,·,·,115,·,1,·,·,·,
Cc1ccccc1NS(=O)(=O)c1cc(C(=O)Nc2cccc([N+](=O)[O-])c2)ccc1C,0,22,11*,101,27*,98*,78*,36*,22*,ADAM10 confirm=6;ADAM17 ctr=2
CCCCCCCCN1C(=O)[C@@H](CC(=O)NCCCOC)C[C@@]2(C(=O)OC)C1=C[C@H](COCc1ccccc1)O[C@@H]2C,1,5,-4,·,-4,·,·,·,·,
Cn1c(N/N=C/c2cccs2)cc(=O)n(C)c1=O,2,2,-31,105,-91,-1,·,·,·,
O=C(COC(=O)c1cc(Cl)ccc1Cl)Nc1ccc2[nH]c(=O)[nH]c2c1,-1,5,-7,105,-14,-1,·,·,·,
O=C(CNc1cccc(S(=O)(=O)N2CCCCC2)c1)Nc1ccc(C(F)(F)F)cc1,0,2,10*,97,28*,81*,76*,13,7,ADAM10 confirm=3;ADAM17 ctr=1
O=C(CCCSc1ccc(Cl)cc1)Nc1cc(S(=O)(=O)N2CCOCC2)ccc1O,0,40*,-3,98,-1,17,·,·,·,rCAG bind conf=49*;DNA CAG counter=16*
COCCN(CCOC)C(=O)[C@@H](Cc1ccccc1)NC(=O)[C@H]1O[C@@H](n2ccc(N)nc2=O)[C@H](O)[C@@H]1O,0,2,0,·,1,·,·,·,·,
O=C(CCCCCN1C(=O)C2C3C=CC(C3)C2C1=O)Nc1cc(F)cc(F)c1 (centres undefined),0,0,0,·,1,·,·,·,·,
COc1ccc(-n2c(COc3ccc(Cl)cc3)nnc2SCC(=O)Nc2ccc(Oc3ccccc3)cc2)cc1,-1,8,-3,·,-2,·,·,·,·,
O=C(Nc1ccc(S(=O)(=O)N2CCOCC2)cc1)c1cc(-c2ccccc2O)n[nH]1,0,35*,7,91,15,46,·,·,·,rCAG bind conf=24;DNA CAG counter=7.9*
O=C(Nc1ccc(N2CCCC2)c(S(=O)(=O)Nc2cccc(C(F)(F)F)c2)c1)c1cccs1,-1,16,15*,97,28*,74*,50*,42*,24*,ADAM10 confirm=15;ADAM17 ctr=5
O=C(NNc1ccccc1Br)C(=O)n1ccc2ccccc21,0,4,9.5*,127,17,57*,57*,-5,1,
O=C1CCCC2=C1C1(CCCC1)N=C(Nc1nc3cc(Br)ccc3o1)N2,·,·,-5,·,-5,·,·,·,·,
O=[N+]([O-])c1ccc(S(=O)Cc2ccccc2)c([N+](=O)[O-])c1 (centres undefined),0,4,1,98,-8,-2,·,·,·,
CCCCC(=O)Nc1cccc(-c2csc(-c3ccccc3)n2)c1,1,9,8.9*,90,17,57*,58*,22*,17*,
CC(=O)c1ccc(OCCCC(=O)NCCc2ccccc2)cc1,0,-6,-1,97,-14,0,·,·,·,
O=C(Nc1ccon1)c1cc2c(s1)CCCC2,·,·,·,95,·,-2,·,·,·,
SMILES,proKLK7 act,rCAG binder,ADAM17 inh,Pemphigus Ab inh,ADAM10 inh,MPTP block,Rh123 counter,ADAM10 counter,ADAM17 confirm,others
CCC(C(=O)OCC(=O)Nc1cc(Cl)cc(Cl)c1)c1ccccc1 (centres undefined),0,11,19*,103,42*,82*,90*,23*,12*,ADAM10 confirm=10;ADAM17 ctr=4
COCCCN1C(=O)[C@H](CC(=O)NCCC(C)C)[C@]2(C(=O)OC)CCCCC=C12,0,0,-2,·,-8,·,·,·,·,
O=C(Nc1cc(S(=O)(=O)N2CCOCC2)ccc1O)c1ccc2c(c1)S(=O)(=O)c1ccccc1C2=O,-1,43*,-4,84,1,4,·,·,·,rCAG bind conf=69*;DNA CAG counter=31*
OCc1cccc(-c2csc(C(O)(c3ccccc3)C(F)(F)F)n2)c1 (centres undefined),1,1,3,·,11,3,·,·,·,
Cc1cc(NC(=O)CCSc2ccccc2)ccc1Br,0,5,9.2*,98,19,97*,84*,22*,14*,
S=C(NCc1ccco1)Nc1ccc(Cl)c(Cl)c1,0,11,10.0*,117,11,94*,90*,5,7,
Fc1c(F)c(C(F)(F)F)c(F)c(F)c1N/N=C\c1cccs1,-1,26,9.8*,87,24*,87*,70*,32*,19*,ADAM10 confirm=14;ADAM17 ctr=4
O=C(Nc1cc(S(=O)(=O)N2CCOCC2)ccc1O)c1ccc(S(=O)(=O)N2CCCCC2)cc1,1,40*,3,?,18,-1,·,·,·,rCAG bind conf=37*;DNA CAG counter=10*
